From PubChem BioAssay (NCATS)
Inconclusive results are not listed. Calls of active or inactive are those of the source. Calls follow the shape of the dose curve; as a rule, active = well fitted cell-killing curve with a large enough effect; inconclusive = small, poorly fitted or top-dose-only effect, or effect the other way; inactive = flat fitted curve, though single readings scatter.

tested on: PA-1; assay: Primary qHTS to identify gynecologic anti-cancer compounds using libraries of approved drugs and bioactive compounds (AID 1345084); conditions: Gynecologic cancer cell panel viability, ATPlite luminescence, 48 h; series mostly up to 57.5 µM; activity change, negative = cytotoxicity: at the top concentration; also: nearly all actives have a fitted effect of over 55% in size
How it was run: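 Five-concentration response, 48 h; readout is ATP-driven luciferase luminescence.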
% is scaled to controls: 0 for no effect and ±100 for the full control effect.

Row | SMILES | activity change, negative = cytotoxicity
1 | C=CC(=O)NCNC(=O)C=C | 10.9% [at 116 µM] (inactive)
2 | O=C1C(I)=CC(=C(c2cc(I)c(O)c(I)c2)c2ccccc2C(=O)O)C=C1I | 19.9% (inactive)
3 | CCc1c(C(=O)C(N)=O)c2c(OCC(=O)O)cccc2n1Cc1ccccc1 | 11.2% (inactive)
4 | O=C1C=CC[C@@H]2[C@H]3CCCN4CCC[C@@H](CN12)[C@@H]34 | 3.63% (inactive)
5 | O=C(Oc1ccc([N+](=O)[O-])cc1)N1CCC(C(O)(c2ccc3c(c2)OCO3)c2ccc3c(c2)OCO3)CC1 | -12.3% (inactive)
6 | O=C(NCC1CCOCC1)c1cnc(Nc2ccc(Cl)cc2Cl)nc1C(F)(F)F | 2.46% (inactive)
7 | Cc1ccccc1-n1c(Cn2ncc3c(N)ncnc32)nc2cccc(C)c2c1=O | 3.58% (inactive)
8 | O=C(O)c1cc(Oc2ccc(C(F)(F)F)cc2Cl)ccc1[N+](=O)[O-] | -1.88% (inactive)
9 | Oc1ccc2c3c1O[C@H]1[C@@H](O)C=C[C@H]4[C@@H](C2)NCC[C@@]341 | -0.291% [at 116 µM] (inactive)
10 | CC(C)NCC(O)c1ccc([N+](=O)[O-])cc1 (configuration not stated) | -0.939% (inactive)
11 | CC[N+]1(CCOC(=O)C(O)(c2ccccc2)c2ccccc2)CCCCC1 | -5.92% (inactive)
12 | CCOC(=O)Nc1ccc(NCc2ccc(F)cc2)cc1N | 6.38% (inactive)
13 | CCO/N=C(\CC)C1=C(O)CC(c2c(C)cc(C)cc2C)CC1=O (configuration not stated) | -1.84% [at 116 µM] (inactive)
14 | S=C(NC1CCCCC1)N1CCC(c2cnc[nH]2)CC1 | 3.77% (inactive)
15 | CC(=O)N(C)c1cccc(-c2ccnc3c(C(=O)c4cccs4)cnn23)c1 | 3.47% (inactive)
16 | O=S(=O)(O)C(F)(F)C(F)(F)C(F)(F)C(F)(F)C(F)(F)C(F)(F)C(F)(F)C(F)(F)F | -1.19% [at 116 µM] (inactive)
17 | O=S(=O)(O)C(F)(F)C(F)(F)C(F)(F)C(F)(F)F | 15% [at 116 µM] (inactive)
